The record followed here is PubChem BioAssay AID686978 (National Center for Advancing Translational Sciences (NCATS), 2013).

In all, about 420,000 compounds went through this assay and about 64,000 (15%) were called active. Roughly 27% stayed inconclusive and do not appear here. The list is a sample of the results. Unmarked numbers belong to inactive results. Calls follow the shape of the dose curve; as a rule, active = well fitted inhibition curve with a large enough effect; inconclusive = small, poorly fitted or top-dose-only effect; inactive = flat fitted curve, though single readings scatter.
% is scaled to controls: 0 for no effect and ±100 for the full control effect; potency is read from the fitted curve at half-maximal effect.

The assay in a line: qHTS for Inhibitors of human tyrosyl-DNA phosphodiesterase 1 (TDP1): qHTS in cells in absence of CPT. Also: nearly all actives have a fitted effect of over 55% in size. Particulars: DT40 Tdp1-/- hTDP1 cells, no CPT, ATP luminescence, 48 h; activity change, negative = growth inhibition: at 46.2 µM (top of the series). The gist of the method: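 Chicken DT40 Tdp1-/- cells complemented with human TDP1, screened without camptothecin (DMSO vehicle only), 400 cells/well. Compounds pin-transferred, cells incubated at 37 °C for at least 48 hr. Growth read as ATP-dependent luminescence (CellTiter-Glo, 30 min at RT).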
On the technique in general: qHTS replaces the single test concentration by a dilution series.
For `O=C(c1cccnc1)N1CCN(S(=O)(=O)c2cccs2)CC1`, the “activity change, negative = growth inhibition” value is 15.6%.

On to `CC(=O)c1cccc(NC(=O)N2CCCC2C(=O)NCCc2ccccc2)c1` (stereo unspecified), for which the “activity change, negative = growth inhibition” value was 0.243%.

On to `CC(=O)N1c2ccc(S(=O)(=O)N(C)CC(=O)N(C)Cc3ccccc3)cc2CC1C` (stereo unspecified), for which the “activity change, negative = growth inhibition” value was -9.56%.

On to `CC(NC(=O)Cn1cc(C(F)(F)F)cc(Cl)c1=O)c1ccccc1` (stereo unspecified), for which the “activity change, negative = growth inhibition” value is -20.3%.

With `C=CCn1c(SCc2c(C)noc2C)nc2sc3c(c2c1=O)CCC(C)C3` (stereo unspecified), the Potency was 16.4 µM (active).

Take `CS(=O)(=O)c1ccccc1C(=O)Nc1ccc2sccc2c1`: the “activity change, negative = growth inhibition” value is 14.5%.

Regarding `O=S(=O)(Nc1ccccc1N1CCOCC1)c1ccc(Cl)s1`, the “activity change, negative = growth inhibition” value was -17.2%.

With `COC(=O)c1ccc(C(=O)NC2CC(C)(C)Cc3c2cnn3-c2ccc(F)cc2)nc1` (stereo unspecified), the Potency is 3.66 µM (active).

Regarding `CCSc1nc2c(c(=O)[nH]1)C(c1cccnc1)C(C(=O)OC(C)C)=C(C)N2` (stereo unspecified), the “activity change, negative = growth inhibition” value was -29%.

In the case of `COC(=O)c1ccc(NC(=O)CSc2nncc3ccc(OC)c(OC)c23)cc1`, the “activity change, negative = growth inhibition” value was -16.5%.

With `COc1ccc(C(N)c2csc(NC(=O)Nc3cccc(C(F)(F)F)c3)n2)cc1` (stereo unspecified), the Potency is 13 µM (active).

Consider `COc1ccc(-c2c3c(=O)n(C)c(=O)n(C)c3cn2NC(C)=O)cc1`, for which the “activity change, negative = growth inhibition” value is 1.83%.

As for `O=C(Nc1c[nH]c(=O)[nH]c1=O)OCc1ccccc1`, the “activity change, negative = growth inhibition” value was -22.5%.

As to `O=C(/C(=N\O)n1cncn1)c1ccc(Br)cc1Br`, the “activity change, negative = growth inhibition” value is 4.39%.

Take `O=c1[nH]c(CSc2ncc(-c3ccc(F)cc3)n2Cc2ccco2)nc2ccccc12`: the Potency is 20.6 µM (active).

For the compound `O=C(c1cnccn1)N1CCC2(CCCN(Cc3ccccc3)C2)CC1`, the “activity change, negative = growth inhibition” value was -1.1%.

Take `COCCCn1c(SCC(=O)Nc2oc(C)c3c(C)n[nH]c(=O)c23)nc2sc3c(c2c1=O)CCC3`: the “activity change, negative = growth inhibition” value is -22.9%.

For the compound `CCN(CC)C(=O)CSc1nnc(CNc2ccc(F)cc2)n1Cc1ccco1`, the “activity change, negative = growth inhibition” value is 0.469%.

For the compound `CC1(C(=O)O)CCN1C(=O)/C=C/c1ccccc1` (stereo unspecified), the “activity change, negative = growth inhibition” value was -14.2%.

Regarding `CCOC(=O)C1=C(C)Nc2nc3ccccc3n2C1c1cccs1` (stereo unspecified), the “activity change, negative = growth inhibition” value is -0.394%.

In the case of `CCCN1CCN(CCCNC(=O)Cn2nc(CC)n3c(cc4occc43)c2=O)CC1`, the “activity change, negative = growth inhibition” value was -3.26%.

With `CC(C)c1ccc(/C=C/C(=O)NNC(=O)c2cccnc2)cc1`, the “activity change, negative = growth inhibition” value was -19.6%.

With `Clc1ccc(-c2nnc(-c3ccccc3)nc2N2CCSCC2)cc1`, the Potency was 14.6 µM (active).

As for `O=C(CCn1nnnc1CN1CCOCC1)N1CCC(c2ccccc2Cl)C1` (stereo unspecified), the “activity change, negative = growth inhibition” value was -9.44%.

Consider `CN1c2ccc([N+](=O)[O-])cc2C(C)(C)C12C=Cc1cc(C(=O)O)ccc1O2` (stereo unspecified), for which the “activity change, negative = growth inhibition” value was 13.4%.

With `Cc1ccc(F)cc1S(=O)(=O)Nc1cccc(C(=O)N2CCCC(C(N)=O)C2)c1` (stereo unspecified), the “activity change, negative = growth inhibition” value is 18.7%.

Consider `COCCCNC(NC(=O)c1ccc(C)cc1)C(Cl)(Cl)Cl` (stereo unspecified), for which the Potency is 14.6 µM (active).

`CCOC(=O)c1ccc(NC(=S)Nc2cc(C)cc(C)n2)cc1`: the “activity change, negative = growth inhibition” value is -23%.

Regarding `C/C(=N/NS(=O)(=O)c1ccccc1)c1ccc(NC(=O)C(F)(F)F)cc1`, the “activity change, negative = growth inhibition” value is 17.1%.

`O=C(NCc1ccc(F)cc1)C1CCN(C(=O)Nc2ccc(F)cc2)CC1`: the “activity change, negative = growth inhibition” value is -1.08%.

On to `O=C(Nc1ccccc1)Nc1nc2ccccc2s1`, for which the “activity change, negative = growth inhibition” value is -2.58%.

As to `COc1ccc(C)cc1NC(=O)CNCc1cccs1`, the “activity change, negative = growth inhibition” value is -1.9%.

With `O=C(Nc1ccc2c(c1)CCC2)c1cccc(S(=O)(=O)Nc2ccccc2Cl)c1`, the “activity change, negative = growth inhibition” value was -14.2%.

In the case of `Cc1ccccc1N1CC(c2nc3ccccc3[nH]2)CC1=O` (stereo unspecified), the “activity change, negative = growth inhibition” value was 1.36%.

In the case of `COCCn1c(=S)[nH]c2cc(C(=O)NCCc3ccc(OC)c(OC)c3)ccc2c1=O`, the “activity change, negative = growth inhibition” value was -6.65%.

As to `COc1cc(OC)c(NC(=O)Cc2ccc(-n3c(C)nc4cccnc43)cc2)cc1Cl`, the Potency was 14.6 µM (active).

`CCN(C(=O)COC(=O)c1c(NC(C)=O)sc(C)c1C)C1CCS(=O)(=O)C1` (stereo unspecified): the “activity change, negative = growth inhibition” value was -12.8%.

With `CC1CCCCC1NC(=O)CN1CCC(O)(c2ccc3c(c2)OCO3)CC1` (stereo unspecified), the “activity change, negative = growth inhibition” value is -19.2%.

For the compound `O=C1CN(C(=O)COC(=O)C2CC(=O)N(Cc3ccco3)C2)c2ccccc2N1` (stereo unspecified), the “activity change, negative = growth inhibition” value is -19.4%.

With `CCC1S/C(=N/N=C/c2ccco2)NC1=O` (stereo unspecified), the “activity change, negative = growth inhibition” value is -3.68%.

Consider `Cc1ccc(C)c(N2CCN(CCCNC(=O)Nc3ccc(Cl)cc3)CC2)c1`, for which the Potency was 6.51 µM (active).

As for `Cc1nc(NC(=O)C23CCC(C)(C(=O)O2)C3(C)C)sc1C` (stereo unspecified), the “activity change, negative = growth inhibition” value was -3.52%.

Regarding `COc1ccc(S(=O)(=O)NCc2ccc(C(=O)N(C)Cc3ccco3)cc2)cc1`, the “activity change, negative = growth inhibition” value is -14.6%.

Take `SCc1nc2ccc(Cl)cc2[nH]1`: the Potency was 3.98 µM (active).

Regarding `COc1cc(=O)n2c(c1C(=O)N(C)Cc1nonc1C)CCN(C(=O)c1ccc(C)cc1C)CC2`, the “activity change, negative = growth inhibition” value was -1.72%.

Take `CC1(C)CC(=O)C(N=Nc2c(F)cccc2F)=C(O)C1`: the “activity change, negative = growth inhibition” value was -7.33%.

`COc1cc(C2C(C(=O)Nc3ccc(F)cc3)=C(C)Nc3nc(CCCO)nn32)cc(OC)c1OC` (stereo unspecified): the “activity change, negative = growth inhibition” value is -0.287%.

As to `Cn1c(=O)c2cc(NC(=O)NCCc3cccs3)ccc2n1Cc1cccc(C(F)(F)F)c1`, the Potency is 23.1 µM (active).

As for `O=C(N/N=C/c1cccnc1)c1cc2ccccc2cc1O`, the “activity change, negative = growth inhibition” value is -19.2%.

Turning to `CCOc1ccc(NS(=O)(=O)c2ccc(C(=O)NCC(c3ccccc3OC)N3CCCC3)cc2)cc1` (stereo unspecified), the Potency is 18.4 µM (active).

On to `COc1ccccc1/C=N/N1CCN(Cc2ccccc2Cl)CC1`, for which the “activity change, negative = growth inhibition” value is 9.68%.
